Test results from publication PMC5540273 (PLoS ONE, 2017).

Key:
MEK5 = tested on: T1, MEK5
T1 construct: gene MAP2K5

MINK = tested on: T2, MINK
T2 construct: gene MINK1

MEK2 = tested on: T3, MEK2
T3 construct: gene MAP2K2
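Also: kd values determined as follow-up on hits from a single-replicate KINOMEscan panel screen.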

## COc1cc(Nc2nccc(N3CCC(NC(=O)C4COc5ccccc5O4)C3)n2)cc(OC)c1OC (centres unmarked) [GSK1379761]
MEK5
  Kd: 0.18 µM

## COc1ccc(CNC(=O)NC2CCN(c3ccnc(Nc4ccc(F)cc4)n3)C2)cc1 (centres unmarked) [GSK1379706]
MINK
  Kd: > 10 µM

## COc1cc2nccc(Nc3cccc(Oc4ccccc4)c3)c2cc1OC.Cl [GW284543]
MEK2
  Kd: 0.27 µM
MEK5
  Kd: 0.011 µM

## COc1cccc(-n2cnc3c(N)ncnc32)c1 [SKF-97416]
MEK5
  Kd: 1.3 µM

## O=C(Nc1ccc2c(c1)OCO2)NC1CCN(c2ccnc(NCc3ccc(F)cc3)n2)CC1 [GSK1379859]
MELK
  Kd: > 10 µM

## O=C(Nc1n[nH]c2cc(-c3ccccc3F)ccc12)C1CC1 [SB-733371]
MYLK2
  Kd: 0.11 µM

## COc1cc2ncn(-c3cc(OCc4ccncc4Br)c(C(N)=O)s3)c2cc1OC [GW854278]
MEK5
  Kd: 0.078 µM
